From PubChem BioAssay (NCATS)
Results filed as inconclusive are left out. Calls of active or inactive are those of the source. Calls come from the whole dose curve; as a rule, active = well fitted inhibition curve with a large enough effect; inconclusive = small, poorly fitted or top-dose-only effect; inactive = no such curve, though single readings can be large or run the other way. Numbered stars: 1 amine (or outer) side, 2 acyl side, 3 side chain; on linkers, the order of the positions; unused ones are H or OH. Square brackets hold non-standard residues; d marks the D form. Peptide text beside a SMILES is read from it. * marks the point of attachment. X1 = CCCCCCCCCC(=O)[C@H](C(=O)[*:2])[C@@H]1CNC(=O)[C@@H](N[*:1])CS1; Octanoyl = CCCCCCCC(=O)*

The molecules below were run on Zika virus NS2B-NS3 protease (linked construct) (assay: Primary screen NINDS Rhodamine qHTS for Zika virus inhibitors (AID 1347160; note: nearly all actives have a fitted effect of over 55% in size)). Details: purified NS2B-NS3 protease, Rhodamine110 substrate fluorescence; series mostly up to 57.1 µM; activity change, negative = inhibition: at the top concentration.
Description: Avindra Nath, Ph.D., National Institute of Neurological Disorders and Stroke (NINDS), Bethesda, MD
Radhakrishnan Padmanabhan, Ph.D., Georgetown University (GU), Washington D.C.
Zika Virus causes congenital defects, including microcephaly and is associated with Guillain-Barre syndrome, eningoencephalitis and myelitis in infected adult. […] Using a target-based approach, we hope to establish a screening paradigm to uncover novel, cell-active NS2B-NS3 protease (Zika Virus) specific inhibitors from NCATS' collection of small molecules using qHTS.
Four assay panel was created to identify potential Zika Virus inhibitors. Namely, (1) GU unlinked NS2B-NS3 AMC tagged protease qHTS, (2) GU unlinked NS2B-NS3 Rhodamine tagged protease qHTS, (3) NINDS linked NS2B-NS3 AMC tagged protease qHTS, (4) NINDS linked NS2B-NS3 Rhodamine tagged protease qHTS. Active compounds were re-acquired and re-screened to confirm inhibition. Inhibitors were further screened against various confirmatory and counterscreens in dose response format.
Early Translation Branch (ETB)
National Center for Advancing Translational Sciences (NCATS), Rockville, MD
National Institute of Health (NIH), Bethesda, Maryland
For the linked assay, Nath lab (NINDS) provided the purified linked NS2B-NS3 protease which is consists of hydrophilic domain of NS2B linked to the NS3 protease domain by a flexible (-[…]-) linker. Control compound aprotinin is obtained from Thermo Scientific (#78432; Waltham, Massachusetts). Rhodamine110 substrate ([N-Cbz]-Nle-Lys-Arg-Arg-Rhod110-Arg-Arg-Lys-Nle-[N-Cbz]) was purchased from either Genscript or Bachem.
1536-well Protease (Rhodamine110 Substrate) Assay:
Briefly, 3 microL of enzyme (25 nM final concentration), in assay buffer (10 mM Tris-HCl pH 8.0 with 0.01% Tween 20) were dispensed into a 1,536-well solid-bottom black plate (Greiner Bio One, Monroe, NC). Twenty-three nL of compounds (final concentration range 7.28 nM to 114 microM) or control Aprotinin (final concentration range 3.47 nM to 114 microM) were transferred via Wako Pin-tool (Wako Automation, Richmond, VA). Samples were incubated (room temperature, protected from light) for 15 minutes followed by a 1 microL Rhodamine110 substrate addition (1.5 microM final concentration). Plates were then immediately read on a ViewLux High-throughput CCD imager (PerkinElmer, Waltham, MA) equipped with FITC fluorescence optics (480(20) nm excitation, 540(25) nm emission), then incubated (room temperature, protected from light) for 15 minutes (~15% conversion). The change in fluorescence intensity over the 15-minute reaction period was normalized against no-inhibitor and no-enzyme controls and the resulting percent inhibition data were fitted to a 4-parameter Hill equation. Aprotinin was used as intraplate control.
% is set by controls: 0 for no effect and ±100 for the full control effect; potency is the fitted concentration of half-maximal effect.

Structure (SMILES) | activity change, negative = inhibition | Potency | outcome
CN1C(=O)C2C(N=CN2C)N(C)C1=O (stereo not given) | -12.5% [at 112 µM] (inactive) | – | –
COc1ccc([C@@H]2c3cc(OC)c(OC)cc3C(=O)C(C)C2C)cc1OC (stereo not given in full) | -26.5% [at 112 µM] (inactive) | – | –
C=C1/C(=C/C=C2\CCC[C@]3(C)[C@@H]([C@H](C)/C=C/C(=O)C4CC4)CC[C@@H]23)C[C@@H](O)C[C@@H]1O | -9.6% (inactive) | – | –
CCCCCCCCCC(=O)[C@@H]1C(=O)N[C@@H](CC(C)C)C(=O)N[C@H](C)C(=O)N2CCC[C@H]2C(=O)N[C@@H](C(C)C)C(=O)N[C@H]2CS[C@H]1CNC2=O (cyclo(L[dA]PV[X1])) | – | 4.4 µM (active) | –
CCCCn1ccc(N2CCC(c3ccccc3)CC2)c(Cl)c1=O | -13.8% (inactive) | – | –
O=C1c2c(O[C@@H]3O[C@H](CO)[C@@H](O)[C@H](O)[C@H]3O)cc(O)cc2OC1(O)Cc1ccc(O)cc1 (stereo not given in full) | -5.02% [at 33.1 µM] (inactive) | – | –
C=C1C(=O)O[C@H]2C[C@H](C)[C@@H]3CC(=O)C(C)=C3[C@H](O)[C@H]12 | 9.9% [at 112 µM] (inactive) | – | –
CCCCc1nc(C)c(CC(=S)N(C)C)c(=O)n1Cc1ccc(-c2ccccc2-c2nn[nH]n2)cc1 | 11.7% (inactive) | – | –
C=C1C(=O)O[C@@H]2CC(C)=C([C@@H](C)CCCO)[C@@H](OC(=O)C(C)C)[C@H]12 | -26% [at 33.1 µM] (inactive) | – | –
CC(CCC1(O)OC2CC3C4CC=C5CC(O[C@@H]6O[C@H](CO)[C@@H](O[C@@H]7O[C@H](CO)[C@@H](O)[C@H](O)[C@H]7O)[C@H](O)[C@H]6O[C@@H]6O[C@@H](C)[C@H](O)[C@@H](O)[C@H]6O)CCC5(C)C4CCC3(C)C2C1C)CO[C@@H]1O[C@H](CO)[C@@H](O)[C@H](O)[C@H]1O (stereo not given in full) | 19.9% [at 15.1 µM] (inactive) | – | –
O=C1C[C@@H](c2ccc(O)c(-c3c(O)cc(O)c4c3O[C@H](c3ccc(O)cc3)CC4=O)c2)Oc2cc(O)cc(O)c21 | – | 4.84 µM (active) | –
O=C(Nc1cccc(C(F)(F)F)c1)c1ccccc1NCc1ccncc1 | 19.8% (inactive) | – | –
CC1(C)CC[C@]2(C(=O)O)CC[C@]3(C)C(=CC[C@@H]4[C@@]5(C)C[C@@H](O)[C@H](O)C(C)(C)[C@@H]5CC[C@]43C)[C@@H]2C1 | – | 19.6 µM (active) | –
CCCCCCCCCCCCCCC[C@H](O)C[C@@H](O)C[C@@H](O)C[C@@H](O)C[C@@H](O)C[C@H]1CC=CC(=O)O1 | – | 44 µM (active) | –
C/C1=C\CC(=O)/C=C/C=C\c2csc(n2)[C@@H](C)NC(=O)C[C@@](S)([C@@H](C)C(=O)O)CC1 | – | 7.82 µM (active) | –
COc1ccc2cc(NC(=O)C3=NO[C@H]4[C@H](O)C=C[C@@H](Cl)[C@@]4(O)C3)c(=O)oc2c1OC | – | 49.3 µM (active) | –
O=[N+]([O-])c1ccc(-[n+]2nc(-c3ccccc3)nn2-c2ccc(I)cc2)cc1 | – | – | inactive
C[C@@H]1C(=O)[C@]23CC[C@H]1C[C@]21O[C@H]2C(C)(C)C=CC(=O)[C@@]23COC1=O | – | 62.1 µM (active) | –
COc1cc(N2CCOCC2)ccc1Nc1ncc(F)c(Nc2ccccc2NS(C)(=O)=O)n1 | 40.1% (inactive) | – | –
CN1C(=O)[C@]23SS[C@@]1(C)C(=O)N2[C@H]1Nc2ccccc2[C@]1(c1c[nH]c2ccccc12)[C@@H]3O | – | 49.3 µM (active) | –

Structure (SMILES) | activity change, negative = inhibition | Potency | outcome
Cn1nccc1Nc1nccc(-c2ccn([C@H](CO)c3ccc(Cl)c(F)c3)c(=O)c2)n1 | 11.8% (inactive) | – | –
Cc1cc(CS(=O)(=O)c2ccccc2)cc(OCc2ccc(CN3CCC[C@@H]3CO)cc2)c1 | 77.3% (inactive) | – | –
C=C(C(=O)O)C1CC2=C(C)C(=O)CC2C(C)CC1O (stereo not given) | -6.03% (inactive) | – | –
Cn1c(NC[C@@H](N)Cc2ccccc2)nc(-c2ccncc2)c(-c2ccc3ccccc3c2)c1=O | 203% (inactive) | – | –
CS/C=C/C(N)=O | 16.9% [at 112 µM] (inactive) | – | –
O=C(c1ccc(F)c(F)c1Nc1ccc(I)cc1F)N1CC(O)([C@@H]2CCCCN2)C1 | – | – | inactive; activator
CCCc1c(C(C)C)nc(C(C)C)c([C@@H](C)O)c1-c1ccc(F)cc1O | – | 14.1 µM (active) | –
CCCCCCCC(=O)N[C@@H](CC(C)C)C(=O)N[C@H](C=O)CCC(=O)O (Octanoyl-Leu-Glu-aldehyde) | – | 39.2 µM (active) | –
CCC(C)n1cc(C)c2c(C(=O)NCc3c(C)cc(C)[nH]c3=O)cc(-c3ccc(N4CCNCC4)nc3)cc21 (stereo not given) | 43.5% (inactive) | – | –
C=C(C)C(=O)O[C@H]1[C@H]2C(=C)C(=O)O[C@@H]2C[C@@H](C)[C@@H]2O[C@@H]2C(=O)[C@](C)(O)[C@@H]1OC(C)=O | 20% [at 33.1 µM] (inactive) | – | –
COc1ccc2c(c1)C[C@H](C(=O)Nc1ccc(-c3cn[nH]c3)cc1OCCN(C)C)CO2 | 24.9% (inactive) | – | –
C=C1/C=C\C(CCC)=C\c2csc(n2)C(C)NC(=O)C[C@@]2(CC(=O)O)CCC(=C)[C@H](C1)S2 (stereo not given in full) | – | 2.77 µM (active) | –
CC(=O)O[C@H]1CC[C@@]2(C)C(CC[C@]3(C)C2CC=C2C4CC(C)(C)CC[C@]4(C)CC[C@]23C)C1(C)C (stereo not given in full) | -30.9% [at 112 µM] (inactive) | – | –
CN[C@@H]1[C@@H](O)[C@@H](O[C@@H]2[C@@H](O)[C@H](O[C@H]3O[C@@H]([C@@H](C)NC)CC[C@H]3N)[C@@H](N)C[C@H]2N)OC[C@]1(C)O | – | – | inactive
CC(C)(Br)[C@@H](Cl)C[C@H](Br)[C@](C)(Cl)/C=C/Br | – | 34.9 µM (active) | –
O=C(/C=C/n1cnc(-c2cc(C(F)(F)F)cc(C(F)(F)F)c2)n1)NNc1cnccn1 | 14.6% (inactive) | – | –
COc1ccc(C2(CNC(=O)[C@](C)(Cc3c[nH]c4ccccc34)NC(=O)Nc3ccc([N+](=O)[O-])cc3)CCCCC2)nc1 | -0.0198% (inactive) | – | –
O=C(O)CC1OCc2c(O)cccc21 (stereo not given) | 12.4% [at 112 µM] (inactive) | – | –
CC(C)(C)c1ccc(-c2nc3ccccc3[nH]2)cc1 | – | – | inactive [at 33.1 µM]
C/C=C1/CC[C@@H]2c3[nH]c4ccccc4c3CCN2C1 | 1.31% [at 112 µM] (inactive) | – | –
